Shown are actives, neighbours in structure and some others; about 4% of the full set was active somewhere.
EWS-Fli block: blocks EWS/Fli oncoprotein-driven transcription; A673 NR0B1-luciferase reporter, viability-normalised; actives 0.67% (n = 350,000); inhibition, % at 12.6 µM;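 active means mean inhibition of at least 50% after viability correction, with every replicate also passing that limit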;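 further: firefly luciferase signal divided by Alamar Blue viability fluorescence both relative to DMSO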
Wnt act: activates Wnt/beta-catenin signaling in a reporter cell assay; activation, % at 9.35 µM; activator, plate reader; actives 1.2% (n = 300,000); in the data active means activation above about 30%, passing the limit was not always enough
PAX8 reporter: PAX8 transcriptional activity inhibition. RMG-I TPO-luciferase reporter, SteadyGlo, 24 h. inhibition, % at 12.6 µM. actives 1.2% (n = 360,000). AID 652154;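 active means mean replicate inhibition at least 60% with every replicate also reaching 60%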;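 further: luciferase light reporting Pax8 driven TPO promoter activity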
MITF TRPM1 inh: MITF TRPM1 promoter inhibition in SK-MEL-5 cells. SK-MEL-5 TRPM1 promoter luciferase, 24 h. inhibition, % at 12.5 µM. actives 0.83% (n = 330,000);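 active means mean inhibition across replicates of 60% or more, whatever share of single replicates reaches that level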
MITF act: increases MITF-driven TRPM1 promoter luciferase signal; SK-MEL-5 TRPM1-promoter luciferase, 24 h; % of positive control, neutral wells = 0; activation, % at 12.5 µM; actives 0.75% (n = 300,000);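 active means mean activation of at least 80% with every replicate also reaching 80%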
esBAF inh: SWI/SNF esBAF complex inhibition | AID 602393 | actives 2% (n = 350,000) | reporter increase, % at 12.5 µM | mouse ES cells, Bmi1-luciferase knock-in reporter, 24 h; 100% = twice the neutral-well signal; in the data active means activation above about 40%;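 further: a rise in the Bmi1 reporter signal indicates esBAF inhibition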
Each line names hits and unclear results; the compound was inactive in the other large screens.

CN(C)C(=O)C[C@@H]1CC[C@H]2[C@@H](COC[C@@H](O)CN2Cc2ccc(C(F)(F)F)cc2)O1	none (no result: Wnt act, MITF TRPM1 inh, MITF act)
CNC[C@@H]1Oc2c(cccc2N(C)C)C(=O)N([C@H](C)CO)C[C@H]1C	none (no result: Wnt act, MITF TRPM1 inh, MITF act)
COc1ccc(-c2cc(-c3ccc(OC)cc3)[nH]n2)cc1	Wnt act 49, MITF act inconclusive, esBAF inh 64 (no result: EWS-Fli block)
Cn1c(=NC(=O)CCl)sc2ccccc21	EWS-Fli block 74 (no result: PAX8 reporter)
CCOC(=O)CSc1nc2sc3c(c2c(=O)n1CC)CC(C)(C)OC3	none (no result: EWS-Fli block, PAX8 reporter)
CCOC(=O)/C=C(/C)N1N=C(c2ccc(OC)cc2)CC1c1cccc([N+](=O)[O-])c1 (stereo not drawn)	esBAF inh 55 (no result: EWS-Fli block)
CC1(O)C(c2ccccc2)=Nc2ccccc21 (stereo not drawn)	Wnt act 61.4 (no result: MITF TRPM1 inh, MITF act)
O=C(NC[C@@H]1[C@H](c2ccccc2)[C@H](CO)N1CC1CCCC1)c1ccccc1	none (no result: Wnt act, MITF TRPM1 inh, MITF act)
CCn1cc(Br)c(C(=O)Nc2ccc(Cl)cc2Cl)n1	none (no result: EWS-Fli block, Wnt act, PAX8 reporter, MITF act)
COc1ccc(C(=O)N/C(N)=N/c2nc3ccccc3o2)cc1	esBAF inh inconclusive (no result: EWS-Fli block)
CN(C)CCCNc1ncnc2c1cnn2-c1ccccc1	none (no result: EWS-Fli block, PAX8 reporter)
C[C@H]1CCCCO[C@H](CN(C)C)[C@@H](C)CN([C@@H](C)CO)C(=O)c2cc(NC(=O)Nc3cccc4ccccc34)ccc2O1	none (no result: Wnt act, MITF TRPM1 inh, MITF act)
CCC(=O)Nc1ccc2c(c1)C(=O)N(C)[C@@H]1CC[C@@H](CC(=O)NCC3CC3)O[C@@H]1CO2	none (no result: Wnt act, MITF TRPM1 inh, MITF act)
CC(=O)N1CCCCN2[C@H](C1)[C@H](c1ccc(-c3cccc(C)c3)cc1)[C@@H]2CO	PAX8 reporter 74 (no result: Wnt act, MITF TRPM1 inh, MITF act, esBAF inh)
O=C(CCSc1ccc(Cl)cc1)N1CCN(c2ncccn2)CC1	esBAF inh 42.1 (no result: EWS-Fli block, Wnt act, PAX8 reporter)
O=C(COC(=O)c1ccccc1SCC(=O)NC1CCS(=O)(=O)C1)NC1CCS(=O)(=O)C1 (stereo not drawn)	none (no result: Wnt act, esBAF inh)
COc1ccc(NC(=O)Nc2ccc3c(c2)CC(=O)N([C@@H](C)CO)C[C@H](C)[C@@H](CN(C)Cc2ccc(C(F)(F)F)cc2)O3)cc1	PAX8 reporter 70 (no result: Wnt act, MITF TRPM1 inh, MITF act)
CO[C@@H]1CN(C)C(=O)c2cc(NC(C)=O)ccc2OC[C@H](C)N(Cc2cccc(F)c2)C[C@@H]1C	none (no result: Wnt act, MITF TRPM1 inh, MITF act)
C[C@@H]1CN([C@H](C)CO)C(=O)c2cccc(NC(=O)NC3CCCCC3)c2O[C@@H]1CN(C)S(=O)(=O)c1cccs1	none (no result: Wnt act, PAX8 reporter, MITF TRPM1 inh, MITF act)
Cn1c(CCNC(=O)c2ccco2)nc2cc(NC(=O)c3ccccc3)ccc21	Wnt act 32, MITF act 89, esBAF inh 46 (no result: EWS-Fli block)
Cc1cc(C)nc(Nc2ccc(O)cc2)n1	none
COc1cccc(C#Cc2ccc([C@@H]3[C@@H](C#N)N(C(=O)C4CCCC4)[C@@H]3CO)cc2)c1	none (no result: Wnt act, PAX8 reporter, MITF TRPM1 inh, MITF act, esBAF inh)
CO[C@@H]1CN(C)C(=O)c2ccc(NC(=O)Nc3cc(F)ccc3F)cc2OC[C@H](C)N(C(=O)c2cnccn2)C[C@@H]1C	none (no result: Wnt act, PAX8 reporter, MITF TRPM1 inh, MITF act)
Cc1csc(NC(=O)c2nc3nccc(C)n3n2)n1	none (no result: EWS-Fli block, Wnt act, PAX8 reporter)
COc1ccc(C(=O)NNC(=O)Cc2nc3ccccc3n2C)cc1	PAX8 reporter 68
O=C(C[C@@H]1C=C[C@H](NC(=O)CN2CCOCC2)[C@@H](CO)O1)NCCc1ccncc1	none (no result: Wnt act, PAX8 reporter, MITF TRPM1 inh, MITF act, esBAF inh)
CC[C@@H](C)[C@H](CN[C@H](CNC)C(C)C)NC[C@@H](C)c1ccc(CC(C)C)cc1	MITF TRPM1 inh 100
COc1cccc(C#Cc2ccc([C@H]3[C@@H](CO)N(C(=O)C4CCC4)[C@H]3C#N)cc2)c1	PAX8 reporter 71 (no result: Wnt act, MITF TRPM1 inh, MITF act)
Cc1cccc(-c2ccc([C@H]3[C@H]4CN(S(=O)(=O)c5cccc(C)c5)CCCCN4[C@H]3CO)cc2)c1	PAX8 reporter 103 (no result: Wnt act, MITF TRPM1 inh, MITF act, esBAF inh)
Cc1cc(/C=C(\C#N)C(=O)NCc2ccco2)c(C)n1C1CCCC1	Wnt act 39, esBAF inh 53 (no result: EWS-Fli block)
Cc1[nH]c2ccc(C(=O)NC3CCC(C)CC3)cc2c1C (stereo not drawn)	MITF act 85, esBAF inh 56
c1ccc(CSc2ccc(-c3ccco3)nn2)cc1	Wnt act 52 (no result: EWS-Fli block, esBAF inh)
COc1ccc(S(=O)(=O)Nc2ccc3c(c2)C(=O)N([C@@H](C)CO)C[C@@H](C)[C@H](CN(C)Cc2ccc(C(F)(F)F)cc2)OCCCC[C@H](C)O3)cc1	PAX8 reporter 95.8 (no result: Wnt act, MITF TRPM1 inh, MITF act)
Cc1cc(Cl)c2oc(C(=O)N(C)Cc3ccon3)c(C)c2c1	esBAF inh 71 (no result: EWS-Fli block)
Cc1ccc(CNC(=O)C2CC(c3cccc([N+](=O)[O-])c3)=NO2)o1 (stereo not drawn)	esBAF inh 45
COc1ccc(CN(C)C[C@@H]2Oc3ccc(NC(=O)C4CC4)cc3CC(=O)N([C@H](C)CO)C[C@H]2C)cc1	none (no result: Wnt act, MITF TRPM1 inh, MITF act)
COc1cc(C2c3cc4c(cc3OC(Nc3ccc(C(=O)O)cc3)C2C)OCO4)cc(OC)c1OC (stereo not drawn)	EWS-Fli block 52 (no result: esBAF inh)
O=C(Nc1ccc2c(c1)[C@H]1C[C@H](CC(=O)N3CCOCC3)O[C@H](CO)[C@H]1O2)C1CCC1	none (no result: Wnt act, MITF TRPM1 inh, MITF act)
C[C@@H]1CCCCO[C@H](CN(C)Cc2ccncc2)[C@H](C)CN([C@H](C)CO)C(=O)c2cc(NC(=O)Nc3ccc(C(F)(F)F)cc3)ccc2O1	PAX8 reporter 95 (no result: Wnt act, MITF TRPM1 inh, MITF act)
O=C(C[C@@H]1C=C[C@H](NC(=O)C2CC2)[C@H](CO)O1)Nc1nccs1	none (no result: Wnt act, MITF TRPM1 inh, MITF act)
C[C@@H]1CN([C@H](C)CO)S(=O)(=O)c2ccc(C3=CCCC3)cc2O[C@H]1CN(C)Cc1ccccn1	none (no result: Wnt act, MITF TRPM1 inh, MITF act)
COc1ccc(-c2oc3ccccc3c2C(=O)OCc2ccccc2)cc1	none
CCCn1cnc2cc(NCc3cccc(OC)c3O)ccc21	esBAF inh 56 (no result: EWS-Fli block, Wnt act, PAX8 reporter)
O=[N+]([O-])c1ccc(NN=Cc2ccccc2)nc1	Wnt act 50, MITF act 148 (no result: esBAF inh)
CCOC(=O)c1ccccc1NC(=O)c1cc2ccccc2o1	none
Cc1ccc(C(=O)Nc2ccc3c(c2)ncn3C)cc1	Wnt act 38 (no result: EWS-Fli block)
CN(C)c1ccc(Nc2ccc([N+](=O)[O-])cn2)cc1	esBAF inh 50 (no result: MITF act)
Cc1nc(SCC(=O)N(C)C2(C#N)CCCCC2)c2ccccc2n1	PAX8 reporter 62
N#Cc1ccccc1NC(=O)COc1ccc2c(c1)OCO2	MITF act 120.3, esBAF inh 67.5
COc1ccc2oc(C(=O)OCC(=O)Nc3ccc(N4CCOCC4)cc3)c(C)c2c1	none (no result: esBAF inh)
